# Source: PubChem
# KB-3-1 tox = KB-3-1 parental cell cytotoxicity. KB-3-1 viability, CellTiter-Glo ATP luminescence, 72 h. Potency, µM (top dose mostly 46.1 µM), hits mostly cytotoxic. hit rate 1.4% among 400,000; further: nearly all actives have a fitted effect of over 60% in size
#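 Multi-concentration cytotoxicity screen in KB-3-1 cells grown in DMEM lacking phenol red with 10% FBS. After 72 h at 37 °C with compound, ATP-dependent luminescence was recorded.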
# HT1080-NT tox = kills 2HG-producing HT-1080-NT fibrosarcoma cells. HT-1080-NT fibrosarcoma viability, CellTiter-Glo ATP luminescence, 48 h. Potency, µM (top dose mostly 46.1 µM), inactives show at the highest dose activity, negative = less viability, actives largely listed as cytotoxic. hit rate 1.6% among 360,000;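 further: NT is the 2HG producing partner of a matched IDH1 knockdown line; 0% = DMSO-treated cells and -100% = media-only wells without cells; nearly all actives have a fitted effect of over 55% in size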
#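 750 cells/well, RPMI + 5% FBS; 2 h settle, compound pin-transfer, 48 h at 37 degrees C. CellTiter-Glo 10 min RT, luminescence. Normalized to DMSO and media-only wells.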
# KB-V1 cytotox = kills drug-selected multidrug resistant KB-V1 cells | KB-V1 MDR cells viability, CellTiter-Glo, 72 h | Potency, µM (highest dose often 46.1 µM), usual class: cytotoxic | hit rate 3.4% among 400,000 | AID 1347076; further: nearly all actives have a fitted effect of over 60% in size
#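 KB-V1 MDR subline cells in DMEM (phenol-red free, 10% FBS) exposed to compounds in qHTS concentration series for 72 h at 37 degrees C. Viability read by CellTiter-Glo luminescence; concentration-effect curves fitted after normalization and correction.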
# HT1080 IDH1KD tx = HT-1080 IDH1 knockdown cell toxicity (counter line). HT-1080 IDH1 knockdown viability, ATP luminescence, 48 h. Potency, µM (doses to about 46.1 µM), for the others: top-dose activity, negative = toxicity, usual class: cytotoxic. hit rate 2% among 360,000;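 further: 0% = DMSO wells and -100% = cell-free medium wells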
#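 CellTiter-Glo luminescence after 48 h compound exposure at 37 degrees C of IDH1-knockdown HT-1080 cells in 5% FBS RPMI. %Activity scaled between DMSO wells and cell-free media wells, with curves fitted and assigned curve classes.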
# DT40 TDP1 no CPT = qHTS for Inhibitors of human tyrosyl-DNA phosphodiesterase 1 (TDP1): qHTS in cells in absence of CPT. DT40 Tdp1-/- hTDP1 cells, no CPT, ATP luminescence, 48 h. Potency, µM (highest dose often 46.2 µM), without a hit: top-dose activity change, negative = growth inhibition, actives largely listed as inhibitors. hit rate 15% among 420,000; further: nearly all actives have a fitted effect of over 55% in size
#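 Readout: luminescence from CellTiter-Glo after 30 min in the dark at RT. Cells: DT40 Tdp1-/- with stable hTDP1, 400/well. Exposure: compounds alone, ≥48 hr, 37 °C.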
# DT40 TDP1 CPT = growth inhibition of DT40 Tdp1-/-;hTDP1 cells with camptothecin (screen for TDP1 inhibitors). chicken DT40 Tdp1-/-;hTDP1 cells + 20 nM CPT, ATP luminescence, 48 h. hit rate 12% among 420,000. Potency, µM (titrated, usually from 46.2 µM), for the others: at the top dose activity change, negative = growth inhibition, usual class: inhibitors; further: nearly all actives have a fitted effect of over 55% in size
#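 Chicken DT40 Tdp1-/- cells stably complemented with human TDP1 were seeded at 400 cells/well in medium containing 20 nM camptothecin, exposed to pin-transferred compounds, and grown at 37 °C for at least 48 hr. Viability was read as ATP luminescence.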
# * hit, by the source's call; i = inactive; ? = inconclusive; · = not tested or not shown; ! = not active in a repeat; [ ] = remark or other dose. Hits are enriched below; roughly 19% of the tested compounds scored in any of these assays. The call rests on the fitted dose curve; in most records, active means well fitted curve in the direction sought with a large enough effect; inconclusive means small, poorly fitted or top-dose-only effect, or another doubt; inactive means no such curve, though single readings can be large; an effect the other way counts as inactive or inconclusive. Unless noted, on the % scale 0 is the no-effect control and ±100 the full control effect; potency means the concentration at half of the fitted maximal effect.
SMILES,KB-3-1 tox,HT1080-NT tox,KB-V1 cytotox,HT1080 IDH1KD tx,DT40 TDP1 no CPT,DT40 TDP1 CPT
C[C@@H]1OC(OC2C(OC3CC[C@@]4(C)C5CC=C6C7CC(C)(C)CC[C@@]7(C(=O)O)CCC6(C)C5(C)CCC4[C@]3(C)CO)OCC(O)C2O)C(O)C(O)C1O (stereo not given in full),·,·,·,·,16µM*,?
CCOC(=O)c1cccc(C2=C(CNC(C)=O)[C@H]3CC[C@@H](C2)N3Cc2ccccc2)c1,i,-3%,i,-2%,?,-3%
COc1ccc(-n2nnnc2C(CCSC)N2CCC(n3c(=O)[nH]c4ccccc43)CC2)cc1 (stereo not given),i,?,i,?,21µM*,?
COc1ccc(Cn2c(N)c(C(=O)NCc3ccco3)c3nc4ccccc4nc32)cc1,?,-19%,i,-24%,?,?
c1ccc2c(c1)CSc1ccccc1C2C1=NCCN1 (stereo not given),?,?,i,?,?,-14%
Cc1cccc(C)c1NC(=O)CN(C)CC(=O)Nc1ccc(C#N)c(Cl)c1,i,-15%,?,-24%,13µM*,18µM*
O=C(CCl)Nc1sccc1C(=O)c1ccccc1,i,10µM*,?,?,?,15µM*
C=Cn1ccnc1P(O)(=S)c1nc(C)c(CCOC(C)=O)s1 (stereo not given),i,1%,i,3%,5%,10%
CC1C(=O)OC2O[C@]3(C)CC[C@H]4C(C)CCC1[C@]24OO3 (stereo not given in full),·,·,·,·,1.2µM*,7.3µM*
COC(=O)C1=C(c2ccc(OCc3ccccc3)c(F)c2)C[C@@H]2CC[C@H]1N2C,i,-20%,i,0%,23µM*,?
C[C@]12CCC3C(CC[C@H]4C[C@@H](O)CC[C@]34C)C1C[C@@H](Br)[C@@H]2O (stereo not given in full),?,10%,i,15%,-19%,4%
CCOc1ccc(N(C(C)C(=O)Nc2cc(Cl)ccc2OC)S(C)(=O)=O)cc1 (stereo not given),3.7µM*,·,?,·,0.52µM*,0.58µM*
COc1ccc(-n2c(O)c(C=NCc3ccc4c(c3)OCO4)c(=O)[nH]c2=O)cc1,i,?,?,11%,-23%,-3%
Cc1c(C(=O)C(=O)N2CCOCC2)c2ccccc2n1Cc1ccccc1,i,-3%,i,2%,0%,11%
Cc1ccc(CN2C3CCCC2CC(NC(=O)c2ccc(F)cc2)C3)cc1 (stereo not given),i,-10%,?,-1%,?,-9%
CC(=O)NCCc1c[nH]c2ccccc12,i,0%,i,7%,?,0%
CCOC(=O)c1c(C)n(Cc2ccccc2)c2ccc(O)cc12,i,-14%,10µM*,-20%,-30%,-12%
COc1ccc(-n2c(/C=C/c3ccc(O)cc3)nc3ccccc3c2=O)cc1,?,?,?,?,21µM*,23µM*
Cc1ccc(CN2C3CCCC2CC(NC(=O)Nc2cccc(F)c2)C3)cc1 (stereo not given),?,?,i,-20%,15µM*,?
CCOC(=O)c1cccc(C2=C(CNC(=O)c3cccnc3)[C@H]3CC[C@@H](C2)N3Cc2ccccc2)c1,i,-14%,?,-13%,21µM*,?
CCCCOC1NC(=O)NC(=O)C1(F)C(=O)OCC (stereo not given),i,-16%,i,-24%,?,?
CCOCCCn1c(N)c(C(=O)Nc2sc3c(c2C(=O)OC)CCCC3)c2nc3ccccc3nc21,i,-5%,i,15%[9.24 µM],21µM*,21µM*
O=C(c1cccc2ccccc12)C1CCCN(Cc2ccon2)C1 (stereo not given),i,-9%,i,-9%,?,?
O=C1CC[C@@]2(O)[C@H]3Cc4ccc(O)c5c4[C@@]2(CCN3CC2CC2)[C@@H]1O5,·,·,·,·,-7%,12%
C=C(C=O)CC1CC(O)[C@]2(C)OC3CC4OC5C[C@]6(C)O[C@]7(C)CCC8OC9C[C@]%10(C)OC%11C(C)=CC(=O)OC%11CC%10OC9C[C@@H](C)C8OC7CC6O[C@]5(C)CC5OC5C4OC3CC2O1 (stereo not given in full),12µM*,?,i,·,0.37µM*,0.41µM*
SMILES,KB-3-1 tox,HT1080-NT tox,KB-V1 cytotox,HT1080 IDH1KD tx,DT40 TDP1 no CPT,DT40 TDP1 CPT
Cc1ccc(C)c(NC(=O)CCNC(=O)N2C[C@H]3C[C@@H](C2)c2cccc(=O)n2C3)c1,i,1%,i,5%,-1%,9%
O=c1[nH]c(=S)n(C2CC2)c(O)c1C=Nc1cccc(C(F)(F)F)c1,i,1%,i,-1%,?,?
COc1ccc2[nH]cc(CCN(C(C)C)C(C)C)c2c1,·,·,·,·,-28%[92.5 µM],?
COc1ccccc1CCNC1CCC(C)CC1 (stereo not given),i,-2%,i,2%,?,-25%
CCC(c1nnnn1Cc1ccccc1)N1CCC(n2c(=O)[nH]c3ccccc32)CC1 (stereo not given),i,26µM*,?,?,4.6µM*,5.8µM*
Cc1cc(C)c(NC2=NCCS2)cc1C,i,2%,i,-10%,?,-24%
Oc1ccc2c3c1O[C@H]1c4[nH]c5c(c4C[C@@]4(O)[C@@H](C2)N(CC2CC2)CC[C@]314)C[C@]1(O)[C@H]2Cc3ccc(O)c4c3[C@@]1(CCN2CC1CC1)[C@@H]5O4,·,·,·,·,-4%,-5%
